The list is not random: actives were taken first. Their share in the collection is about 3.2%.
Tau fil binding: binders of human tau filaments; Potency, µM (series often up to 57.1 µM); recombinant tau filaments, thioflavin S fluorescence, 15 h; filaments grown with octadecylsulfate alongside compound; 71,000 compounds, 2% hits; P10636;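 also: actives lower thioflavin S fluorescence by blocking filaments or displacing dye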
Target sequence (P10636 whole entry, looked up): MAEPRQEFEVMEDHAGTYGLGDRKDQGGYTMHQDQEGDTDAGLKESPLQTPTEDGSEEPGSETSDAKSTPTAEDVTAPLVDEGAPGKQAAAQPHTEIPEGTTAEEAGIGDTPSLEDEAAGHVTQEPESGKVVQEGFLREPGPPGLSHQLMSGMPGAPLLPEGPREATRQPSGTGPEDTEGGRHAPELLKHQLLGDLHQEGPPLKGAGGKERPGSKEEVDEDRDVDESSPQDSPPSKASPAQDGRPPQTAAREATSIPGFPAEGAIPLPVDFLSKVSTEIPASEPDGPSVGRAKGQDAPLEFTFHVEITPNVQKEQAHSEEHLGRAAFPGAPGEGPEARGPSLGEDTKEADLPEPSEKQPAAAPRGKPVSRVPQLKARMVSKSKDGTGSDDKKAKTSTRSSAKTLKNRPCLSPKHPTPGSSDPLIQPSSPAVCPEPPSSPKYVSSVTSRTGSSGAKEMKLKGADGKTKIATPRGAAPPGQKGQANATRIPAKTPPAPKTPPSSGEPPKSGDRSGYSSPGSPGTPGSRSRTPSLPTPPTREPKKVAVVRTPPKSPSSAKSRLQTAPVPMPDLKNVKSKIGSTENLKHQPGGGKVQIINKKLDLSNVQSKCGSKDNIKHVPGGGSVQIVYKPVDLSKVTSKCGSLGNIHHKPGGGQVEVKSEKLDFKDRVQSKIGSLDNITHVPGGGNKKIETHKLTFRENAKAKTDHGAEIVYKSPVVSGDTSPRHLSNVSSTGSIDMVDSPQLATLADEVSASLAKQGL
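His-tagged recombinant human tau (exons 2, 3 and 10 included), 1 uM, was induced to fibrillize by 30 uM sodium octadecylsulfate with compound present. After 15 h at 37 C, thioflavine S fluorescence (ex 450, em 510 nm) was read.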
ERK AVP inh: blocks ERK signaling stimulated by vasopressin. HEK293-V1b, vasopressin-stimulated pERK AlphaScreen. Potency, µM (titrated, usually from 57.5 µM), most hits filed as inhibitors. 72,000 compounds, 0.99% hits; also: nearly all actives have a fitted effect of over 55% in size
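HEK293 cells stably expressing V1b receptor, preincubated 30 min at 37 °C with compound, then stimulated 5 min with 25 nM vasopressin. Phospho-ERK by AlphaScreen SureFire after 5 h RT; normalized to DMSO and vasopressin; AC50 by Hill fit.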
p53ts 39C tox: cytotoxicity in p53ts cells at nonpermissive temperature; 130,000 compounds, 1.5% hits; H1299-p53A138V viability at 39C, ATP luminescence, 24 h; AID 902; Potency, µM (top dose mostly 46.1 µM), usual class: cytotoxic; also: nearly all actives have a fitted effect of over 55% in size
p53ts 32C tox: kills p53ts cells at the permissive temperature; H1299-p53A138V at 32C, ATP luminescence viability, 24 h; Potency, µM (doses to about 46.1 µM), actives largely listed as cytotoxic; 130,000 compounds, 0.93% hits; AID 924; also: nearly all actives have a fitted effect of over 55% in size
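H1299-p53 A138V cells (temperature-sensitive p53) exposed 24 h to up to 46 uM compound at 32C, where p53 is wild-type in conformation. Viability read as ATP luminescence and normalised to DMSO and 100 uM tamoxifen. AC50 fitted with the Hill equation.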
YjeE inh: displaces an ADP probe from E. coli YjeE (TsaE); P0AF67; purified YjeE enzyme, qHTS inhibition assay; Potency, µM; 71,000 compounds, 0.05% hits
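Fluorescence polarization of a BODIPY Texas Red–ADP probe (2 uM) bound to purified YjeE (10 uM) was read after 15 min room-temperature incubation with compounds. Loss of polarization marks inhibitors; ADP serves as titrated control.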
Pol III holo inh: blocks replication by bacterial DNA polymerase III holoenzyme | Potency, µM (titrated, usually from 57.1 µM) | 71,000 compounds, 0.25% hits | AID 603 | reconstituted DNA polymerase III holoenzyme replication, biochemical
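Reconstituted *E. coli* holoenzyme (0.35 nM Pol III, 1 nM beta, 154 nM SSB, 2 nM primase) was preincubated with compound for 15 min at RT. Synthesis on 1.4 nM ssM13Gori ran 35 min, then was stopped with PicoGreen/EDTA and read as dsDNA fluorescence.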
Tau ThS bind: tau filament binding by ThS displacement. Potency, µM. recombinant tau filaments, Thioflavin S fluorescence displacement. shares compounds with Tau fil binding. AID 911. 60 compounds, 40% hits; calls by dose curve
aSyn ThS bind: displaces Thioflavin S from alpha-synuclein fibrils; shares compounds with Tau fil binding; recombinant alpha-synuclein fibrils, ThS fluorescence displacement; Potency, µM; 60 compounds, 40% hits; AID 937; calls by dose curve
Abeta ThS displ: amyloid beta fibril binding by ThS displacement; shares compounds with Tau fil binding; Abeta1-42 fibrillization, thioflavin S fluorescence, overnight 37 C; Potency, µM; 60 compounds, 50% hits; calls by dose curve
Hits are given with their value; n = inactive; u = inconclusive; x = not tested or not shown; ! = not active in a repeat; [ ] = remark or other dose. Unless noted, calls follow the shape of the dose curve; as a rule, active = well fitted curve in the direction sought with a large enough effect; inconclusive = small, poorly fitted or top-dose-only effect, or another doubt; inactive = no such curve, though single readings can be large; an effect the other way counts as inactive or inconclusive.

SMILES	Tau fil binding	ERK AVP inh	p53ts 39C tox	p53ts 32C tox	YjeE inh	Pol III holo inh	others
CCN(CC)c1nc2ccccc2nc1C(C#N)C(=O)NCCCOC (stereo not given)	7.94µM	n	n	n	n	n
Cc1ccc(C)c(Nc2nn3c(=O)c4ccc(C(=O)NCc5ccccc5)cc4nc3s2)c1	x	x	12.6µM	u	x	x
COc1cccc(-n2c(=O)c3c(C)c(C(=O)N(C)C)sc3n(Cc3ccc(F)cc3Cl)c2=O)c1	x	x	n	n	x	x
CCOc1cc(NC(=O)c2ccco2)c(OCC)cc1NC(=O)COc1ccccc1C	n	n	n	n	n	n
CCc1ccc(-n2nc(C)c3c(C)cc(=O)n(CC(=O)Nc4ccc(OC)c(OC)c4)c32)cc1	x	x	n	n	x	x
CCOC(=O)c1[nH]c2ccc(OC)cc2c1NC(=S)N1CCN(c2cccc(C)c2C)CC1	x	x	u	11.2µM	x	x
Cc1ccccc1Nc1c(-c2ccc(N3CCOCC3)cc2)nc2cccc(C)n12	x	x	7.9µM	u	x	x
CN(Cc1ccccc1)c1nc2c(c(=O)[nH]c(=O)n2C)n1CCCc1ccccc1	n	n	n	n	n	n
O=C(CSc1nc2c(cnn2-c2ccc(F)cc2)c(=O)[nH]1)Nc1ccccc1C(F)(F)F	x	x	n	n	x	x
CCOc1ccc(NC(=O)CSc2nc3ccsc3c(=O)n2C(C)CC)cc1 (stereo not given)	x	x	n	n	x	x
O=C(O)c1ccc(Cl)c(S(=O)(=O)Nc2ccccc2)c1	x	x	n	n	x	x
N=C(N)c1ccc(N=Nc2c(O)ccc3c2[nH]c2ccccc23)cc1	1µM	n[11.5 µM]	n[9.22 µM]	n[9.22 µM]	n	u	Tau ThS bind=0.81µM;aSyn ThS bind=2.6µM;Abeta ThS displ=1µM
CC1CCN(c2ccc(-c3cccc(NS(=O)(=O)c4ccc(F)cc4F)c3)nn2)CC1	x	x	12.6µM	15.8µM	x	x
CCSC1=NC(=O)/C(=C2/C=Cc3ccccc3N2CC)S1	4µM	25µM	n	n	n	n
Cc1nc(-c2ccccc2)sc1C(N)=O	n	n	n	n	n	n
CNC(=O)[C@H]1O[C@H](n2cnc3c(NCc4cccc(I)c4)nc(Cl)nc32)[C@@H](O)[C@@H]1O	n	15.8µM	n	n	n	n
CCCN1C/C(=C/c2ccc3c(c2)OCO3)C(=O)/C(=C/c2ccc3c(c2)OCO3)C1	x	x	n	x	x	x
O=c1c(-c2ccc3c(c2)OCCO3)coc2c(CN3CCOCC3)c(O)ccc12	n	n	n	n	n	n
CCN(CC)c1ccc2c(c1)C(=O)N(C)C2=O	n	n	n	n	n	n
Cc1cc(C)n(-c2ccc(C(=O)Nc3sccc3C(N)=O)cc2)n1	n	u	u	u	n	n
O=C(Nc1nsc(-c2ccccc2)n1)c1cccs1	n	u	5µM	4µM	n	n
Cc1cccc(CNc2ncnc3ccc(-c4cccnc4)cc23)c1	n	2µM	n	n	n	n
O=C1c2ccccc2S(=O)(=O)N1CC(O)Cn1ccc2ccccc21 (stereo not given)	n	n	n	n	n	n
Cc1ccc(Nc2n[nH]c(C)c2[N+](=O)[O-])cc1C	x	x	n	n	x	x
COc1ccc(S(=O)(=O)N2CCSC2c2ccc(OC)c(OC)c2)cc1 (stereo not given)	n	n	n	n	n	n
SMILES	Tau fil binding	ERK AVP inh	p53ts 39C tox	p53ts 32C tox	YjeE inh	Pol III holo inh	others
CCCCOc1ccc(-c2ncc(Cl)cn2)cc1	n[11.4 µM]	n	n	n	n	n[11.4 µM]
Cc1[nH]c2ccccc2c1C1(O)C(=O)N(Cc2ccccc2)c2ccc(Br)cc21 (stereo not given)	x	x	13µM	n	x	x
COc1ccc(NC(=O)c2c(C)oc3ccc(O)c(CN4CCCCCC4)c23)cc1Cl	x	x	13µM	n	x	x
O=C(c1ccccc1F)N1c2nc(-c3ccco3)nn2C2(CCCCC2)[C@@H]2CCCC[C@@H]21	x	x	n	n	x	x
COc1ccc(NC(=O)N2CCCC3(CCN(S(=O)(=O)c4ccccc4)CC3)C2)cc1	n	n	n	n	n	n
CCOC(=O)c1c(N)sc(C(=O)Nc2ccc3c(c2)OCO3)c1C	n	n	2.5µM	4µM	n	n
N#CCCN1CCN(C(=S)c2ccc(-c3ccc(Cl)cc3)o2)CC1	25µM	n	n	n	n	n
CCCCN(C)c1ncnc2c1cnn2-c1cccc(Cl)c1	x	x	15.8µM	u	x	x
Clc1ccc(-c2nnc(-c3ccccc3)o2)c(Cl)c1	n	n	10µM	7.9µM	n	n
COc1ccc(CNC(=O)c2cnn(-c3ccccc3)c2-n2cccc2)cc1OC	x	x	n	n	x	x
CCc1cccc(CC)c1NC1=NS(=O)(=O)c2ccccc21	x	x	n	n	x	x
Cc1ccc(OCC(=O)Nc2ccccc2C(=O)OCc2cc(=O)n3c(C)csc3n2)cc1	x	x	n	n	x	x
COc1cc2c(cc1OC)n(Cc1cccc(C(F)(F)F)c1)c(=O)n1nc(-c3ccccc3)nc21	x	x	n	n	x	x
CCC1CN(C(=O)N2CCC(C(=O)NCCC3=CCCCC3)CC2)c2cc(C)ccc2O1 (stereo not given)	x	x	n	n	x	x
COc1ccc(C2SCCN2S(=O)(=O)c2ccc(F)cc2)cc1OC (stereo not given)	n	13µM	u	n	n	n
Cn1c(=O)[nH]c(=O)c2[nH]c(N(Cc3ccccc3)Cc3ccccc3)nc21	n	25.1µM	u	u	n	n
C[C@@H](CN1c2ccccc2Sc2ccccc21)N(C)C	13µM!	n	n	n	n	n
CN(Cc1ccccc1)c1nc2c(c(=O)[nH]c(=O)n2C)n1Cc1ccccc1Cl	n	15.8µM	n	n	n	n
CCSc1nnc(-c2ccc(Cl)cc2Cl)o1	n[11.4 µM]	n	n	n	n	n[11.4 µM]
CC(=O)c1ccc(S(=O)(=O)Nc2cccc(-c3ccc(N4CCCC4)nn3)c2)cc1	x	x	u	n	x	x
CCCCCCSC1=C(C#N)C(c2ccc(O)cc2)CC(=O)N1 (stereo not given)	n	15.8µM	u	n	n	n
CCc1ccc(-n2nc(CO)c(C(=O)NCC(c3ccccc3)c3ccccc3)n2)cc1	x	x	n	n	x	x
CO[C@H]1/C=C/O[C@@]2(C)Oc3c(C)c(O)c4c(O)c(c5c(c4c3C2=O)NC2(CCN(CC(C)C)CC2)N=5)=NC(=O)/C(C)=C\C=C\[C@H](C)[C@H](O)[C@@H](C)[C@@H](O)[C@@H](C)[C@H](OC(C)=O)[C@@H]1C	0.398µM	n	n	n[1.84 µM]	n	n
CCSC1=C(C#N)C(c2ccc(OC)c(OC)c2)CC(=O)N1 (stereo not given)	n	n	n	n	n	n
COc1ccc(NC(=O)N2CCC3(CC2)CCN(S(=O)(=O)c2ccccc2)CC3)cc1	n	n	n	n	n	n
